According to ChEMBL document CHEMBL1961873, “Compounds: GSK PKIS; Assays: Nanosyn kinase panel” (2012):

Experiments:
[1] = target: T1, Inhibitor of nuclear factor kappa-B kinase subunit epsilon (Homo sapiens) (UniProt Q14164); details: at 1 µM;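 also: reported values are averaged percent inhibition figures against human IKKε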
T1 sequence (whole entry): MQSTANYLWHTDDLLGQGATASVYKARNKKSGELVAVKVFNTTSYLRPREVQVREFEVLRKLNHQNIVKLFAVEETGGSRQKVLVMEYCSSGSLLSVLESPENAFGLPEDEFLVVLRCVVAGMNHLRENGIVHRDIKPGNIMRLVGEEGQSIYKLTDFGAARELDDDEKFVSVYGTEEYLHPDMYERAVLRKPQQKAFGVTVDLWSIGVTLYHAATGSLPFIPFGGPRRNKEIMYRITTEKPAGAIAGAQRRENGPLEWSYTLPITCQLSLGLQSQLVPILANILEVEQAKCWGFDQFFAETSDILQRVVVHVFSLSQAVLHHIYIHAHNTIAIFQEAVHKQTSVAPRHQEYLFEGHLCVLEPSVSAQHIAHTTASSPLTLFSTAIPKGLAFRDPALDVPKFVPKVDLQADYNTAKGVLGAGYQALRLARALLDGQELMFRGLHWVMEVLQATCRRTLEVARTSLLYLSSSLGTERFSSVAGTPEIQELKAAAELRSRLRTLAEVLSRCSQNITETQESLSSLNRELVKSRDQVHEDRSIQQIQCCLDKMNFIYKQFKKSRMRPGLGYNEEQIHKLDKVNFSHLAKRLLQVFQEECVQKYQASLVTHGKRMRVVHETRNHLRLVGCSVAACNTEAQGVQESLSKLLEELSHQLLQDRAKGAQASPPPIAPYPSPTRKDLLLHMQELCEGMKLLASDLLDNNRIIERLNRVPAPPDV

[2] = target: T2, Serine/threonine-protein kinase Nek1 (Homo sapiens) (UniProt Q96PY6); details: at 0.1 µM
T2 sequence (whole entry): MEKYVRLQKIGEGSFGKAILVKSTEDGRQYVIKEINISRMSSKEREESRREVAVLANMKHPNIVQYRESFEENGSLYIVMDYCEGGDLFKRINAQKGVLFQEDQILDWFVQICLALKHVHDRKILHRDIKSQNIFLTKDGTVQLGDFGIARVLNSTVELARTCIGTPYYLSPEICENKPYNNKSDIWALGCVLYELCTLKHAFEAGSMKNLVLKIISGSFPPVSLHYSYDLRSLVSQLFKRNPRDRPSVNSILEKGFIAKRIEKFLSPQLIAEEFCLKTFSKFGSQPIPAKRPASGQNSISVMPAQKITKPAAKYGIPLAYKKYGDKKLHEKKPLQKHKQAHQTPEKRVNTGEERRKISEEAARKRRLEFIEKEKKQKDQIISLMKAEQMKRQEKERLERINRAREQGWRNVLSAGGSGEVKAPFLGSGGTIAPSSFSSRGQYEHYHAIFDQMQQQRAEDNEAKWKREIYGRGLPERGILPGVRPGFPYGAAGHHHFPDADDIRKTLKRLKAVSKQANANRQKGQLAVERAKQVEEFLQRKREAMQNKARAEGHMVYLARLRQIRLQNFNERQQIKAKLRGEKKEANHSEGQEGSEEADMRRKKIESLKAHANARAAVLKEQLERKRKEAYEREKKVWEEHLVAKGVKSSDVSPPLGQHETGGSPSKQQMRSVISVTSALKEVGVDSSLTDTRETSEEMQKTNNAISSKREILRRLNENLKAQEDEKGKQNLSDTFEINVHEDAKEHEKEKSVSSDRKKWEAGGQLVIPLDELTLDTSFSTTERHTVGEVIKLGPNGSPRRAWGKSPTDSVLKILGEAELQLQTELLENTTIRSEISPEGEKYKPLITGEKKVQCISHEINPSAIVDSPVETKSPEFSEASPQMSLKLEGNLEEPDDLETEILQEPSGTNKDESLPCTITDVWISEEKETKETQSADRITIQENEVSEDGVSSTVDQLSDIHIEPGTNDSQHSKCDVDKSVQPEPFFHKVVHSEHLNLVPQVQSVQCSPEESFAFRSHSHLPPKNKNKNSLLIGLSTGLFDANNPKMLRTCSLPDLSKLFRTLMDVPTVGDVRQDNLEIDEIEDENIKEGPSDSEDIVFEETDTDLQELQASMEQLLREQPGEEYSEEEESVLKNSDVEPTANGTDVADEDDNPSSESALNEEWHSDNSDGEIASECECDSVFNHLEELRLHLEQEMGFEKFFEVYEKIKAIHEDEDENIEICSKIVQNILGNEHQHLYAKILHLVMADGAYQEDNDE

[3] = target: T2, Serine/threonine-protein kinase Nek1 (Homo sapiens); details: at 1 µM
[4] = target: T3, Serine/threonine-protein kinase Nek2 (Homo sapiens) (UniProt P51955); details: at 0.1 µM
T3 sequence (whole entry): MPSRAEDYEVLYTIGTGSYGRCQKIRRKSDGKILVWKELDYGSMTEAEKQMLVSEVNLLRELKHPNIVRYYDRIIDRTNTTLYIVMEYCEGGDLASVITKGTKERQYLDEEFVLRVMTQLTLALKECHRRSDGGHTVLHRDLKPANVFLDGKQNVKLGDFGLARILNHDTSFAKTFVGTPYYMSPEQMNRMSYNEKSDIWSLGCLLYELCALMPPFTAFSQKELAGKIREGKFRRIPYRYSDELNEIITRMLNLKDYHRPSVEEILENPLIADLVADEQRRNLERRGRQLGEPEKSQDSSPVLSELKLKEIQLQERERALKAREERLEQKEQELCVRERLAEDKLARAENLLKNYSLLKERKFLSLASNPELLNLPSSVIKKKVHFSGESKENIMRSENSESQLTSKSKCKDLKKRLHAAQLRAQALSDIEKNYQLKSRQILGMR

[5] = target: T3, Serine/threonine-protein kinase Nek2 (Homo sapiens); details: at 1 µM
[6] = target: Serine/threonine-protein kinase Nek6 (Homo sapiens) (UniProt Q9HC98); details: at 0.1 µM
[7] = target: Serine/threonine-protein kinase Nek6 (Homo sapiens) (UniProt Q9HC98); details: at 1 µM
[8] = target: Serine/threonine-protein kinase Nek7 (Homo sapiens) (UniProt Q8TDX7); details: at 0.1 µM
[9] = target: Serine/threonine-protein kinase Nek7 (Homo sapiens) (UniProt Q8TDX7); details: at 1 µM
[10] = target: T4, Serine/threonine-protein kinase Nek9 (Homo sapiens) (UniProt Q8TD19); details: at 0.1 µM
T4 sequence (whole entry): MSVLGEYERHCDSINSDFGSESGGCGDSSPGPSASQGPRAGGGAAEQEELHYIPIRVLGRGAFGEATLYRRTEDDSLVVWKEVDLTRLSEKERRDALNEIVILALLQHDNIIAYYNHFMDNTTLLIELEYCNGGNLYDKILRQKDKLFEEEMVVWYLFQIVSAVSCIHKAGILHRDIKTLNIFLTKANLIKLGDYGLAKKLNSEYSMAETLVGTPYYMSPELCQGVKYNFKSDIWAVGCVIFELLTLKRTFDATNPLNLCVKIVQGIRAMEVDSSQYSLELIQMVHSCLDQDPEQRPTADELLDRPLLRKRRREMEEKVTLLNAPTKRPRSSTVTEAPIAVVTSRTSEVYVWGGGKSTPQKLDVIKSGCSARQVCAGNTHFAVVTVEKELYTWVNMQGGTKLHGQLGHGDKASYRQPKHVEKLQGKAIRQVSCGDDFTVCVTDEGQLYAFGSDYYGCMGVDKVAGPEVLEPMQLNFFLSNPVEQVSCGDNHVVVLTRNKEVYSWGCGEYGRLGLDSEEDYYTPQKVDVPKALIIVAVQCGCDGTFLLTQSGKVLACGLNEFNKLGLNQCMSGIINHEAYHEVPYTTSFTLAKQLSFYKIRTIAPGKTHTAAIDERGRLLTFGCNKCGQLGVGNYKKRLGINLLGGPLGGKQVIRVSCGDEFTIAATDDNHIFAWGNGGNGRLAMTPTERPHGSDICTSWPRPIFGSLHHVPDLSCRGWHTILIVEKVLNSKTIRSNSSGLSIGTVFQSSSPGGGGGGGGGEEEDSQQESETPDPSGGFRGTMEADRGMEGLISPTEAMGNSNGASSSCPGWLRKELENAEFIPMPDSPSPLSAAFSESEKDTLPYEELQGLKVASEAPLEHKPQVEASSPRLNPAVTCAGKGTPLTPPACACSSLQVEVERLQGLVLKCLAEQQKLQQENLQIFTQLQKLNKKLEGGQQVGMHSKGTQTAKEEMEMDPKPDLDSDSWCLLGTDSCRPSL

[11] = target: T4, Serine/threonine-protein kinase Nek9 (Homo sapiens); details: at 1 µM
[12] = target: Serine/threonine-protein kinase PLK1 (Homo sapiens) (UniProt P53350); details: at 0.1 µM
[13] = target: Serine/threonine-protein kinase PLK1 (Homo sapiens) (UniProt P53350); details: at 1 µM
[14] = target: T5, Dual specificity protein kinase TTK (Homo sapiens) (UniProt P33981); details: at 0.1 µM
T5 sequence (whole entry): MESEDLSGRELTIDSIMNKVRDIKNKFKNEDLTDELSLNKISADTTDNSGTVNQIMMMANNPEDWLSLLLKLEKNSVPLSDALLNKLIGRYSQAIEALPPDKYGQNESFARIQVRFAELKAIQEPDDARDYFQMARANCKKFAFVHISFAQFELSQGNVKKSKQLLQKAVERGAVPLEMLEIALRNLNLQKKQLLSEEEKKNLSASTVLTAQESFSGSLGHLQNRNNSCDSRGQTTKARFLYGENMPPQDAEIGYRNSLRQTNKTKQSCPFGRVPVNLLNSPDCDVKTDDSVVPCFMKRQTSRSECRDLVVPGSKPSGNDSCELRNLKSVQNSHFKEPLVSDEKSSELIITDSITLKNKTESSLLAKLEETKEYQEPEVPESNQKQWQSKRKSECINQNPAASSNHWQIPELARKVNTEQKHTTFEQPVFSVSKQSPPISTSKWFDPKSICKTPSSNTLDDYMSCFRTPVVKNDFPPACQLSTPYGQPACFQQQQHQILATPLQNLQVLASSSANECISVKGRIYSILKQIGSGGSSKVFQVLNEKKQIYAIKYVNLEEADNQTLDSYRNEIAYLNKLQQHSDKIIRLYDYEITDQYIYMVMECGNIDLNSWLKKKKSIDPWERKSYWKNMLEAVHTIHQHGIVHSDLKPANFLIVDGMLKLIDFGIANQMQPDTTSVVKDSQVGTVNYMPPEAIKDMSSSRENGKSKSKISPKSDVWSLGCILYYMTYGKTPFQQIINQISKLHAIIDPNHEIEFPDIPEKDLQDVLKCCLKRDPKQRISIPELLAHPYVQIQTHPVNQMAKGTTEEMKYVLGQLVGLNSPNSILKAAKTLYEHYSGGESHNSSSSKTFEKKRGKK

[15] = test system: T6, Receptor-type tyrosine-protein kinase FLT3 (Homo sapiens), P36888 [D835Y]; details: at 1 µM
T6 sequence (whole entry): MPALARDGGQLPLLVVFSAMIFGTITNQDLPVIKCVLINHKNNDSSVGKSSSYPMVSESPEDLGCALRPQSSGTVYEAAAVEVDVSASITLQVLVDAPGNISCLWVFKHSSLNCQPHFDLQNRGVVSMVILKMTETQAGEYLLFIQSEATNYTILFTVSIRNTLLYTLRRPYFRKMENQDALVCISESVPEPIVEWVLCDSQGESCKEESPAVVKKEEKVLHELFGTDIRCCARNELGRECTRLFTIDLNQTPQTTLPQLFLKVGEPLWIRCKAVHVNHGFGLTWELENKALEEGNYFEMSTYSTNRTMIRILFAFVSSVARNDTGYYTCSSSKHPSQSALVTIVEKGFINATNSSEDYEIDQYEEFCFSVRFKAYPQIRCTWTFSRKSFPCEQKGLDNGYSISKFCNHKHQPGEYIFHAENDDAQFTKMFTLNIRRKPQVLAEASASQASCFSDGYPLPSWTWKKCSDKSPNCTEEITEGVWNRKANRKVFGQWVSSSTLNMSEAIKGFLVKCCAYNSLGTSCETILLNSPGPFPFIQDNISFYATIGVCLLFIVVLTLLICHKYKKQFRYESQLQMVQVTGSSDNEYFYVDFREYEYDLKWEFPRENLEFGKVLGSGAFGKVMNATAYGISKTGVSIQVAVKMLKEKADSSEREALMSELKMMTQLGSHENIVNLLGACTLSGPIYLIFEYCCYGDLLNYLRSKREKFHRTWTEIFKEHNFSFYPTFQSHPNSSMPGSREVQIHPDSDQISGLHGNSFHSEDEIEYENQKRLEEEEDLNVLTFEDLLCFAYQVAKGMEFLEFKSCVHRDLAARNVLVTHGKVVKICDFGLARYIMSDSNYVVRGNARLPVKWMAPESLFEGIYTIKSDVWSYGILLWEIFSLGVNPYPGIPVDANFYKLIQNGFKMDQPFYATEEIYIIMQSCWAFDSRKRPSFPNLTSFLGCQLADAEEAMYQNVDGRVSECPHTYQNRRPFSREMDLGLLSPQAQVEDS

[16] = target: Vascular endothelial growth factor receptor 3 (Homo sapiens) (UniProt P35916); details: at 0.1 µM
[17] = target: Vascular endothelial growth factor receptor 3 (Homo sapiens) (UniProt P35916); details: at 1 µM
[18] = target: Macrophage colony-stimulating factor 1 receptor (Homo sapiens) (UniProt P07333); details: at 0.1 µM
[19] = target: Macrophage colony-stimulating factor 1 receptor (Homo sapiens) (UniProt P07333); details: at 1 µM
[20] = target: Tyrosine-protein kinase Fyn (Homo sapiens) (UniProt P06241); details: at 0.1 µM
Tyrosine-protein kinase Fyn (Homo sapiens), sequence (P06241 2-537 limits assumed): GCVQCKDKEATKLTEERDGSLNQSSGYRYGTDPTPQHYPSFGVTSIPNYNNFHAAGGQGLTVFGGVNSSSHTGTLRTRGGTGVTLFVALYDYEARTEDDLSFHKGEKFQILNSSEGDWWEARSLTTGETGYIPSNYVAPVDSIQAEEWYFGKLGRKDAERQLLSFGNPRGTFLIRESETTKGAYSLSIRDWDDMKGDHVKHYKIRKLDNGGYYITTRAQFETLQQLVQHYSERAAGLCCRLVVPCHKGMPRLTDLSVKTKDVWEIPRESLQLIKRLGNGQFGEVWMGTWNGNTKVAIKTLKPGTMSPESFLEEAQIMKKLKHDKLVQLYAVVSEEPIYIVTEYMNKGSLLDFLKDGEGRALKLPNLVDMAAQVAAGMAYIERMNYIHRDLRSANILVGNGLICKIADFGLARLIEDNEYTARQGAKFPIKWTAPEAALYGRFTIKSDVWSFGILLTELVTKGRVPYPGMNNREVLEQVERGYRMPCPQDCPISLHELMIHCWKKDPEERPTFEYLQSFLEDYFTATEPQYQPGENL

Serine/threonine-protein kinase Nek7 (Homo sapiens), sequence (Q8TDX7 whole entry, looked up): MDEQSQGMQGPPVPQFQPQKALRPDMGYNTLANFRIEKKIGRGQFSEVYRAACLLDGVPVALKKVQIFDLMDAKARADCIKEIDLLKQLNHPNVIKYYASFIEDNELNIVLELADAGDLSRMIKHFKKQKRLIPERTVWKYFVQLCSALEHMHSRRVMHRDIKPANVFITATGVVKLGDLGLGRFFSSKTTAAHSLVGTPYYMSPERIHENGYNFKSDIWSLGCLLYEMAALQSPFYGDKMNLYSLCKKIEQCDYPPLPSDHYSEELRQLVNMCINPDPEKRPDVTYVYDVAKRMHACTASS
Macrophage colony-stimulating factor 1 receptor (Homo sapiens), sequence (P07333 whole entry): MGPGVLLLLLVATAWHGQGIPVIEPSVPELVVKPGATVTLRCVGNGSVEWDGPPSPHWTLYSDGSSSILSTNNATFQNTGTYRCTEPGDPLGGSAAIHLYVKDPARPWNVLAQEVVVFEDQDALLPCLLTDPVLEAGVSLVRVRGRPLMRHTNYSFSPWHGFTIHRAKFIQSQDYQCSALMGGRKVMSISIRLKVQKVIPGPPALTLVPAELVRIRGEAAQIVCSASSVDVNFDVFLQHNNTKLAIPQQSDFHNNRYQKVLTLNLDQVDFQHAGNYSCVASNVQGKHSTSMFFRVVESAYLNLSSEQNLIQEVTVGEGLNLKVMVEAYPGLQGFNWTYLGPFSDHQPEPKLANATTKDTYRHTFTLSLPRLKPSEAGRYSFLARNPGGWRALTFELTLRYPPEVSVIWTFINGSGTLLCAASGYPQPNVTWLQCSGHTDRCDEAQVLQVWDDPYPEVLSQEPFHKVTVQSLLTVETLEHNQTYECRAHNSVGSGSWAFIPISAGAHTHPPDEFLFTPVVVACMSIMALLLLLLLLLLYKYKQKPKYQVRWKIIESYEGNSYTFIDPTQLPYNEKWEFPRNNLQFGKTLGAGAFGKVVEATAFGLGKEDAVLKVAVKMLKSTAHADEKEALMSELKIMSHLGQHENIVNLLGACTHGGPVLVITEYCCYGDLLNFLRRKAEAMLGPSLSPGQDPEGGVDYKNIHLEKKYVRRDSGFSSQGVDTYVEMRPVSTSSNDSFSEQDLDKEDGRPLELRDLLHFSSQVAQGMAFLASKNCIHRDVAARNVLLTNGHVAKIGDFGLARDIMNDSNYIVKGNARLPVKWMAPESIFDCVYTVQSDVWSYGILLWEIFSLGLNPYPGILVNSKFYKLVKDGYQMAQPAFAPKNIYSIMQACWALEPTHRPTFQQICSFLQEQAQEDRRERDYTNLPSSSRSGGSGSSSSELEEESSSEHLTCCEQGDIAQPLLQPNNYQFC
Serine/threonine-protein kinase Nek6 (Homo sapiens), sequence (Q9HC98 whole entry): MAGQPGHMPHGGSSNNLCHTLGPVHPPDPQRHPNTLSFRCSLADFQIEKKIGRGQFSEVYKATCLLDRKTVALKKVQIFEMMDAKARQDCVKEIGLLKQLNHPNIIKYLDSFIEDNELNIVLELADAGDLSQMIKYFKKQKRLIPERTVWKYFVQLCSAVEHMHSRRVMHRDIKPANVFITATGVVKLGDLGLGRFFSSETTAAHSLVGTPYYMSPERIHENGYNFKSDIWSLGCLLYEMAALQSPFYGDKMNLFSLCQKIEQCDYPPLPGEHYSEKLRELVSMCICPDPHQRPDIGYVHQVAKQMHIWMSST
Serine/threonine-protein kinase PLK1 (Homo sapiens), sequence (P53350 whole entry): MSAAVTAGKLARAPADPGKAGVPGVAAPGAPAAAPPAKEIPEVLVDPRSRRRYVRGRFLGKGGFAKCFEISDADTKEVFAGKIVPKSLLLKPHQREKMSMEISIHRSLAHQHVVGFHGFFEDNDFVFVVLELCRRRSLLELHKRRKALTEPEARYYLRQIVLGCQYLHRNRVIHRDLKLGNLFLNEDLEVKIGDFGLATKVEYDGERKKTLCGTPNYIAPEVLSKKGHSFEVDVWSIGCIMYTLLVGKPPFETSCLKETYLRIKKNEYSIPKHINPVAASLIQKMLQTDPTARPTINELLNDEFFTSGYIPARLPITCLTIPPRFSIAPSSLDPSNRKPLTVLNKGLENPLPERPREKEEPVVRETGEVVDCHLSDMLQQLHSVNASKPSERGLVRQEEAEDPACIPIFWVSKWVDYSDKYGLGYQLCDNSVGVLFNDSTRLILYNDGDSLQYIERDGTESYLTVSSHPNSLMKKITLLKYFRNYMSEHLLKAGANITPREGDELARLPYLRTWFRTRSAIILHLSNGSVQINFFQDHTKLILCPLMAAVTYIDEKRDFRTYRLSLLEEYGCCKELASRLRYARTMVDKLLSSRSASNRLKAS
Vascular endothelial growth factor receptor 3 (Homo sapiens), sequence (P35916 whole entry): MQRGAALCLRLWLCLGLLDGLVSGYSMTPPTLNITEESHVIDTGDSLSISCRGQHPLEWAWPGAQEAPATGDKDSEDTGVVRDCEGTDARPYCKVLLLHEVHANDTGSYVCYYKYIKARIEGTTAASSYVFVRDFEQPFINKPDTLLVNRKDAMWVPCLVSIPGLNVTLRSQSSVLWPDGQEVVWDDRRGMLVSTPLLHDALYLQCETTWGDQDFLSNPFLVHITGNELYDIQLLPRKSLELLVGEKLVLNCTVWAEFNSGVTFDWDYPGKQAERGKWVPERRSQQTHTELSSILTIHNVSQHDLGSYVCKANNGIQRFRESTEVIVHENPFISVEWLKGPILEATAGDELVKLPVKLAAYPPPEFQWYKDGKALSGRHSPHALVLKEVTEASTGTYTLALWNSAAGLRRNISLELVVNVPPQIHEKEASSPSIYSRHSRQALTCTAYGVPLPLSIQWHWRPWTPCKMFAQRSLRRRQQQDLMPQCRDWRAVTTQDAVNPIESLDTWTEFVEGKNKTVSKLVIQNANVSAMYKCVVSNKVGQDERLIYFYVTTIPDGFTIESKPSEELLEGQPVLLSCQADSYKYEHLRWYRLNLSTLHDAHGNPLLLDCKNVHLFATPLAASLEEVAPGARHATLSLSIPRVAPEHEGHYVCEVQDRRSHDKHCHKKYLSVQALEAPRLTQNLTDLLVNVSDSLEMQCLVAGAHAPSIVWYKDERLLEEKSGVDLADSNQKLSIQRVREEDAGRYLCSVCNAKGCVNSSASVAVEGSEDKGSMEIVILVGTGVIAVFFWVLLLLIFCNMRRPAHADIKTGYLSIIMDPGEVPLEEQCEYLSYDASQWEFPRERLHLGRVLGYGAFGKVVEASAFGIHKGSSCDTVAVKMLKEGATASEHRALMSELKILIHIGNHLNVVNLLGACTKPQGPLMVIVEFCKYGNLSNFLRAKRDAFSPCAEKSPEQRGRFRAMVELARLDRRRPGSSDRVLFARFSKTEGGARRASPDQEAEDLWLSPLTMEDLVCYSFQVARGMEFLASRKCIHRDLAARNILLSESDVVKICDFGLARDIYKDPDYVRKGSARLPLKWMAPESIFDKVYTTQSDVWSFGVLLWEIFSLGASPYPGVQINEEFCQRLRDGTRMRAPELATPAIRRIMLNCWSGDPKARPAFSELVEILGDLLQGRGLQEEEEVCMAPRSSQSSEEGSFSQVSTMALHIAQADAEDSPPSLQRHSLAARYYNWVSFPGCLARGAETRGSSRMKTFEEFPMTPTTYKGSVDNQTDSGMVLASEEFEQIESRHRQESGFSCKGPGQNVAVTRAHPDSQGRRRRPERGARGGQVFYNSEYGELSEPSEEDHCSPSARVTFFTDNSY

SMILES	inhibition [1]	inhibition [2]	inhibition [3]	inhibition [4]	inhibition [5]	inhibition [6]	inhibition [7]	inhibition [8]	inhibition [9]	inhibition [10]	inhibition [11]	inhibition [12]	inhibition [13]	inhibition [14]	inhibition [15]	inhibition [16]	inhibition [17]	inhibition [18]	inhibition [19]	inhibition [20]
N#Cc1ccc(Oc2nccc(-c3c(-c4ccc(F)cc4)ncn3C3CCNCC3)n2)cc1	5.32%	2.19%	2.49%	4.13%	4.63%	3.13%	3.68%	3.62%	6.16%	9.06%	9.35%	4.8%	4.75%	8.02%	4.07%	-3.29%	-0.83%	0.11%	9.12%	-0.87%
O=C(Nc1n[nH]c2nc(-c3ccco3)ccc12)C1CC1	-0.75%	1.33%	1.36%	-0.12%	1.78%	1.86%	-0.99%	2.23%	2.61%	6.28%	-0.33%	1.81%	0.82%	1.09%	3.83%	-1.89%	2.09%	-1.01%	2.62%	1.1%
COc1ccc(-c2ccc3c(NC(=O)C4CC4)n[nH]c3n2)cc1	-8.46%	0.44%	2.1%	1.84%	1.4%	2.4%	3.26%	2.52%	1.09%	4%	3.42%	3.2%	0.74%	5.12%	5.49%	1.77%	1.31%	1.02%	1.62%	1.9%
